Data as given in PubChem BioAssay (EPA / NIEHS).
Calls of active or inactive are those of the source. How the source made its calls: active means hit-call score of the fitted dose curve at least 0.9, where 1 is the maximum; inactive means score below 0.9.

Test: CEETOX_H295R_11DCORT: CeeTox H295R High-throughput Steroidogenesis Assay for 11-Deoxycortisol (11DCORT) (AID 2283432);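 on AC50: 11-deoxycortisol secreted into the medium measured by LC-MS/MS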
Conditions: actives raise or lower the signal
Procedure: CEETOX_H295R is a cell-based, multiplexed-readout assay that uses H295R, a human adrenal gland cell line, with measurements taken at 48 hours after chemical dosing in a 96-well plate.CEETOX_H295R_11DCORT is one of 23 assay component(s) measured or calculated from the CEETOX_H295R assay. It is designed to make measurements of hormone induction, a form of inducible reporter, as detected with absorbance signals by HPLC-MS-MS technology.Data from the assay component CEETOX_H295R_11DCORT was analyzed into 1 assay endpoint. This assay endpoint, CEETOX_H295R_11DCORT, was analyzed with bidirectional fitting relative to DMSO as the negative control and baseline of activity. Using a type of inducible reporter, gain or loss-of-signal activity using HPLC-MS-MS was used to understand synthesis of 11-Deoxycortisol in H295R cell line at 48hr of chemical exposure. To generalize the intended target to other relatable targets, this assay endpoint is annotated to the steroid hormone intended target family, where the subfamily is glucocorticoids.
Cell culture and media preparation procedures were conducted in accordance with OECD Test No. 456 guidelines, with minor modifications. H295R cells (ATCC CRL-2128) were expanded for 5 passages and frozen in batches in liquid nitrogen. Prior to the steroidogenesis assay, H295R cells were thawed and passed at least 4 times. The maximum passage was 10. Cells were maintained in a 1:1 mixture of DMEM/F12 supplemented with 5ml/L ITS+ Premix (BD Bioscience) and 12.5 ml/L Nu-Serum (BD Bioscience). After seeding cells into 96-well plates at 50-60% confluency, cells were allowed to adhere overnight. Prior to chemical testing, culture medium was replaced with 175 uL medium containing 10 uM forskolin to stimulate steroidogenesis for 48 hours. Following prestimulation, forskolin medium was replaced with medium containing test chemical solubilized in DMSO (ensuring a final concentration of 0.1% DMSO). Test chemicals were incubated for 48 hours, then the medium was removed and split into 2 vials containing approximately 75uL each, and stored at -80 C prior to hormone analysis. For steroid quantification, media samples were shipped to OpAns, LLC (Durham, NC) on dry ice, and samples were thawed to room temperature prior to liquid-liquid extraction. Steroid hormones were extracted from media samples using methyl tertbutyl ether (MTBE). An extra derivatization with dansyl chloride was included for estrogen (estrone and estradiol) detection only. Steroid hormones were separated by HPLC, eluted using a reverse phase C18 gradient with electrospray positive ionization, followed by quantification by tandem mass spectrometry (MS/MS). Data were acquired on a MassHunter Workstation Acquisition version B03.01 (Agilent Technologies, Inc.) and processed using MassHunter Quantitative Analysis for QQQ. Accuracy was determined for each hormone analyte from 3 standards to determine upper and lower limits of quantification (ULOQ and LLOQ, respectively) using a 7-point standard curve. Precision and accuracy of the extraction and quantification methods were calculated as the percent relative standard deviation (%RSD) of the spiked standards and percent spiked standard recovered, respectively. The goal was to achieve 100% accuracy (i.e., recover all spiked-in standard at quantification with minimal loss during run time) and good precision (i.e., have %RSD <15% to ensure reproducibility). Test medium was removed following chemical exposure, and cell viability was evaluated in the same wells by MTT. MTT procedures were as follows: after removal of test medium, 500 uL of 0.5 mg/ml of 3-[4,5-dimethylthiazol-2-y]2,5-diphenyltetrazoliumbromide solution was added to the cells. Following a 4-hour incubation at 37 C and 5% CO2 to allow formazan-crystal formation, the MTT solution was removed and blue formazan salt crystals were solubilized using 500uL anhydrous isopropanol with shaking for 20 minutes. […]

Compound	outcome	AC50
CC(C)c1nnc2ccc(-c3ocnc3-c3cc(F)ccc3F)cn12	inactive	–
COc1cc2c(c(OC)c1OC)-c1ccc(OC)c(=O)cc1[C@@H](NC(C)=O)CC2	inactive	–
C[C@]12C=CC(=O)C=C1CC[C@H]1[C@@H]3C[C@@H](O)[C@](O)(C(=O)CO)[C@@]3(C)C[C@H](O)[C@@]12F	inactive	–
CC[C@H](C)C(=O)O[C@H]1C[C@H](O)C=C2C=C[C@H](C)[C@H](CC[C@@H](O)C[C@@H](O)CC(=O)O)[C@H]21	–	5.33 µM (active)
CCn1nc(C)c2c1C(=O)NCC(c1ccc(O)cc1)=N2	inactive	–
CCCOc1ccc(S(=O)(=O)N2CCN(CC)CC2)cc1-c1nc2c(CC)n(Cc3ccccn3)nc2c(=O)[nH]1	inactive	–
C[C@@H](Oc1ccc(CNC(=O)c2cccnc2Oc2ccc3c(c2)OCO3)c(F)c1)C(=O)O	inactive	–
Nc1ccn([C@@H]2O[C@H](CO)[C@@H](O)[C@@H]2O)c(=O)n1	inactive	–
CCN(CC)C(=S)SSC(=S)N(CC)CC	inactive	–
C=CCc1cc(S(=O)(=O)c2ccc(O)c(CC=C)c2)ccc1O	–	6.4 µM (active)
CCCCCCCCN(C)C	inactive	–
c1ccc2c(c1)-c1cccc3c1c-2cc1ccccc13	–	2.55 µM (active)
CCCCC(CC)C(=O)OCCOCCOCCOC(=O)C(CC)CCCC (stereo not drawn)	inactive	–
